High-throughput results as filed in PubChem.
Only some compounds are listed: those with a hit (about 19% of all), similar ones and a draw of the others.
TDP1 cell noCPT: qHTS for Inhibitors of human tyrosyl-DNA phosphodiesterase 1 (TDP1): qHTS in cells in absence of CPT; DT40 Tdp1-/- hTDP1 cells, no CPT, ATP luminescence, 48 h; Potency, µM (titrated, usually from 46.2 µM), most hits filed as inhibitors; actives 15% (n = 420,000); note: nearly all actives have a fitted effect of over 55% in size
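Growth of hTDP1-complemented DT40 Tdp1-knockout cells is measured by ATP luminescence after at least 48 hr compound exposure at 37 °C, with DMSO substituting for the 20 nM CPT used in the parallel screen.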
HepG2 tox: kills HepG2 cells in TGF-b inhibitor counter-screen; HepG2 CAGA-GFP viability, ATP luminescence, 18 h; Potency, µM (series often up to 46.1 µM), most hits filed as cytotoxic; actives 0.76% (n = 410,000); AID 588856
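HepG2 CAGA-GFP cells (1000/well, DMEM with 1% FBS) received compound, then TGF-beta at 500 pg/mL final, and were incubated 18 hours at 37 degrees C. Viability was read by CellTiter-Glo luminescence. Media-only wells were set as complete cell-killing and DMSO as no toxicity.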
DT40 TDP1 CPT: growth inhibition of DT40 Tdp1-/-;hTDP1 cells with camptothecin (screen for TDP1 inhibitors). chicken DT40 Tdp1-/-;hTDP1 cells + 20 nM CPT, ATP luminescence, 48 h. Potency, µM (titrated, usually from 46.2 µM), usual class: inhibitors. actives 12% (n = 420,000). AID 686979; note: nearly all actives have a fitted effect of over 55% in size
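Chicken DT40 Tdp1-/- cells stably complemented with human TDP1 were seeded at 400 cells/well in medium containing 20 nM camptothecin, exposed to pin-transferred compounds, and grown at 37 °C for at least 48 hr. Viability was read as ATP luminescence.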
TGFb SMAD3 inh: inhibitors of TGF-b signaling; HepG2 CAGA-GFP TGF-b/SMAD3 reporter, GFP fluorescence, 18 h; TGF-beta stimulated, 500 pg/mL final; AID 588855; actives 1.2% (n = 410,000); Potency, µM (doses to about 46.1 µM), usual class: inhibitors; note: nearly all actives have a fitted effect of over 65% in size
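Smad-responsive CAGA-GFP expression was quantified in HEPG2 cells exposed to compounds and 500 pg/mL final TGF-beta for 18 h at 37 degrees C; unstimulated wells defined full inhibition.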
IL-1B inflam inh: blocks inflammasome-driven IL-1 beta release | THP-1 LPS/ATP IL-1B secretion, AlphaLISA, 16 h; hits give low values | activity change, % at 57.5 µM | actives 4.7% (n = 360,000); in the data active = activity change below about -50%; inconclusive = mostly about -30% to -49%
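THP-1 cells pretreated 1 hr with compounds (up to 57.5 uM final), then stimulated with LPS (250 ng/mL final) plus ATP (1.25 mM final); secreted IL-1B measured by AlphaLISA after 16 hr, decreased signal indicating inhibition.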
TDP1 block: TDP1 (human) enzyme inhibition; Q9NUW8; recombinant TDP1, AlphaScreen DNA substrate cleavage; Potency, µM (top dose mostly 130 µM), actives largely listed as inhibitors; actives 0.28% (n = 350,000); AID 485290; note: nearly all actives have a fitted effect of over 40% in size
Target sequence (Q9NUW8 whole entry, looked up): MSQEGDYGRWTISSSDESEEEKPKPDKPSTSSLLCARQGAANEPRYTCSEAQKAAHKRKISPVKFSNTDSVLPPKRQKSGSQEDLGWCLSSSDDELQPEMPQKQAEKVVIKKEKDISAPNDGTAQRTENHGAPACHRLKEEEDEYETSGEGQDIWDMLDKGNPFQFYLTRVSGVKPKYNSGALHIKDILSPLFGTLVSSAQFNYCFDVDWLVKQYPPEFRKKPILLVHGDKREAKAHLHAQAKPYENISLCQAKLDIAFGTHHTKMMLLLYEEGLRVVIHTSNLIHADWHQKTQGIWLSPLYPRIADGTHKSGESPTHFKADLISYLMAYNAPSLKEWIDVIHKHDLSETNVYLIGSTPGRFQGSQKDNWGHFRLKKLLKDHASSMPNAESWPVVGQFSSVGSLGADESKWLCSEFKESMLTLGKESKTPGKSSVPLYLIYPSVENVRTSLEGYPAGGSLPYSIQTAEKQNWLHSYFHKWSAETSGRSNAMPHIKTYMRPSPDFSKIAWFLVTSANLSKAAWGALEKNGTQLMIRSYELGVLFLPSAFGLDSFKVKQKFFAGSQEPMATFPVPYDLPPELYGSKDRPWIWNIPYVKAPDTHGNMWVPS
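Tdp1 1 nM final; 15 min RT w/ cpd; substrate 15 nM, 5 min; beads 10 ug/ml, 10 min; AlphaScreen read. Neg ctrl: no enzyme.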
A number is an active result; i = inactive; ? = inconclusive; nt = no result given; [ ] = remark or other dose. Unless noted, calls come from the whole dose curve; as a rule, active = well fitted curve in the direction sought with a large enough effect; inconclusive = small, poorly fitted or top-dose-only effect, or another doubt; inactive = no such curve, though single readings can be large; an effect the other way counts as inactive or inconclusive.

SMILES | TDP1 cell noCPT | HepG2 tox | DT40 TDP1 CPT | TGFb SMAD3 inh | IL-1B inflam inh | TDP1 block
CCOc1ccc2nc(N3CCC(C(=O)NCCCN4CCOCC4)CC3)sc2c1 | ? | i | i | i | -65.8 | nt
Cc1ccc(NC2=C(N3CCOCC3)C(=O)c3ccccc3C2=O)cc1 | 26µM | i | 21µM | ? | -100 | i
O=C1CN(C(=O)c2ccc(Cl)c([N+](=O)[O-])c2)c2ccccc2N1 | i | i | i | i | -78 | nt
COc1cc(-c2cc(C(=O)Nc3ccc(S(=O)(=O)NCc4ccco4)cc3)c3ccccc3n2)cc(OC)c1OC | 2.91µM | i | 4.61µM | i | i | i
CCCCOc1ncnc2c1[nH]c1ccc(OCC)cc12 | i | i | i | i | i | i
Cc1ccc(C)c(N2CCN(C(=O)c3cccc(-n4c(C)nc5cccnc54)c3)CC2)c1 | 13µM | i | 7.3µM | i | nt | i
COC(=O)[C@@]12C[C@@H](CC(=O)N3CCOCC3)C(=O)N(Cc3ccccc3)C1=CCC(C)(C)C2 | ? | nt | i | nt | i | nt
CCOC(=O)c1c(NC(=O)c2nc(S(C)(=O)=O)ncc2Cl)sc(C(C)=O)c1C | 0.92µM | i | 0.58µM | ? | nt | i
CCCN1CNc2c(c(=O)[nH]c(=S)n2CCC(C)C)C1 | ? | nt | i | nt | nt | i
COc1cccc(-c2cnc3c(NC=O)cc(-c4ccncc4)cn23)c1 | 4.61µM | i | 18.4µM | i | i | nt
O=[N+]([O-])c1ccc(Sc2cccc3cccnc23)c([N+](=O)[O-])c1 | 4.6µM | i | 4.6µM | 4µM | i | i
Cc1cc(NC(=O)OC(C)(C)C)c(-n2nnnc2C(C(=O)c2ccc3c(c2)OCO3)N2CCN(c3ccccn3)CC2)cc1C (stereo not drawn) | 16µM | nt | 23µM | nt | i | nt
Cc1ccc(NC(=O)c2ccc3c(O)c(S(=O)(=O)c4ccc(Cl)cc4)c(=O)[nH]c3c2)cc1 | i | i | i | i | nt | i
Cc1cn2c(=O)c(S(=O)(=O)N3CCN(c4cc(Cl)ccc4C)CC3)c(C)nc2s1 | i | i | i | i | nt | i
Cc1nnc(N2CCC(C(=O)N3CCCCC3)CC2)c2nn(-c3ccc(Cl)cc3)c(C)c12 | ? | i | 21µM | ? | i | i
CN(C)C1(CNC(=O)C2CCC(=O)N(Cc3ccc(Cl)cc3)C2)CCCCC1 (stereo not drawn) | i | 14µM | i | i | i | i
Cc1ccc2nc(SCc3nc(-c4ccccc4C)no3)[nH]c2c1 | 13µM | i | 18.4µM | ? | nt | i
CC1(C(=O)NCC(F)(F)F)CCN1C(=O)C1(c2ccccc2)CC1 (stereo not drawn) | i | i | i | i | i | nt
O=Cc1cnc2ccccc2c1-c1ccccc1 | 23µM | i | ? | i | i | i
CCOc1ccc(-n2c(=O)c3c(C)c(C)sc3n(CC(=O)c3ccccc3)c2=O)cc1 | 16µM | i | 13µM | i | nt | i
CCN1C(=O)[C@H]2[C@H]3[C@H](O)[C@H](O)C/C(=N/O[C@@H](C)CN4CCCc5nc(C)c(C)cc54)[C@@H]3CC[C@@H]2C1=O | nt | nt | nt | nt | nt | i[21 µM]
CCCCCCOc1ccc(N2C(=O)CC(N3CCN(CCN=CC4C(=O)CC(C)(C)CC4=O)CC3)C2=O)cc1 (stereo not drawn) | 23.1µM | i | ? | i | i | i
O=C(c1ccc(F)c(F)c1)N1CCCc2ccccc21 | ? | i | i | i | i | nt
CCc1nn(C(CC)C(=O)NCCCN2CC(C)CC(C)C2)c(=O)c2cc3oc(C)cc3n12 (stereo not drawn) | ? | i | 16µM | i | i | i
Cc1ccccc1-c1noc(CSc2nnc(-c3ccncc3)n2-c2ccc(F)cc2)n1 | 14.6µM | i | ? | i | nt | i
SMILES | TDP1 cell noCPT | HepG2 tox | DT40 TDP1 CPT | TGFb SMAD3 inh | IL-1B inflam inh | TDP1 block
CN1OC[C@@H]2CN(C(=O)CCc3ccccc3)[C@H](c3cccc(-c4ccc(C#N)cc4)c3)C[C@@H]21 | ? | i | ? | i | ? | nt
COc1ccc(/C=N/NC(=O)c2ccccc2OCc2ccccc2)c(OC)c1 | 18.4µM | i | ? | ? | i | i
COc1ccc(C2(C(=O)NCC3Cc4cccc(-c5nc(C)cnc5C)c4O3)CCCC2)cc1 (stereo not drawn) | i | nt | ? | nt | nt | nt
CC(C)(C)OC(=O)C[C@H]1C/C=C\C[C@H](CC(=O)N(CCO)Cc2ccccc2)C(=O)N[C@@H](c2ccccc2)COC1=O | ? | i | ? | i | i | i
C=C[C@@]1(C)CC(=O)[C@@]2(O)[C@@]3(C)[C@@H](O)CCC(C)(C)[C@@H]3[C@H](O)[C@H](OC(C)=O)[C@@]2(C)O1 | ? | nt | i | nt | nt | i
CCc1ccc(OCC(=O)N(Cc2ccco2)Cc2ccccc2Cl)cc1 | 13µM | i | ? | nt | nt | i
N#C/C(=C\c1ccc(Cl)cc1)C(=O)NCC1CCCO1 (stereo not drawn) | ? | i | ? | i | nt | i[12.3 µM]
Cc1csc(SCC(=O)Nc2sccc2C(N)=O)n1 | i | i | i | i | i | i
CCc1c(C)c(C#N)c2nc3ccccc3n2c1NC | i | i | i | i | i | nt
COc1ccc(OC)c(NC(=O)c2cc3cc4ccc(C)cc4nc3s2)c1 | ? | i | ? | i | nt | i
Cc1ccc(Cl)cc1-c1cc(C(=O)Nc2ccc(F)cc2)[nH]n1 | 21µM | i | 23µM | ? | -60 | nt
CCOC(=O)C1CCCN(C(=O)c2c(C)nn(-c3ccc(F)cc3)c2-n2cccc2)C1 (stereo not drawn) | nt | i | nt | i | nt | i
CCOC(=O)c1csc(NC(=O)c2cccs2)n1 | i | i | i | i | i | ?
Cc1cc(C(=O)N2CCN(c3ccccc3)CC2)c(C)o1 | i | i | i | i | i | i
Cc1ccc(S(=O)(=O)NN2C(=O)c3ccccc3NC2c2ccccn2)cc1 (stereo not drawn) | i | i | i | i | -111.5 | i
CN(C)C=NC(=O)c1[nH]c2ccc(Cl)cc2c1-c1ccccc1 | ? | i | ? | ? | i | nt
CCCCN1C(Nc2ccccc2)=NC[C@@H]1C | i | i | i | ? | i | i
CC(C)(C)OC(=O)C[C@H]1C/C=C\C[C@@H](CC(=O)N(CCO)Cc2ccccc2)C(=O)NC[C@H](c2ccccc2)OC1=O | 14.6µM | i | 20.6µM | i | i | i
